# Source: paper PMC11006913
# Positions count from the first letter of the chain named.
# Columns and labels:
# Test in all cases: PBM; 200 nM protein, PBS
# Details in all cases: dsDNA, one strand shown
# [1] = target: T1, VENTX (Homo sapiens, UniProt O95231 78-163, R121Q)
# T1 sequence: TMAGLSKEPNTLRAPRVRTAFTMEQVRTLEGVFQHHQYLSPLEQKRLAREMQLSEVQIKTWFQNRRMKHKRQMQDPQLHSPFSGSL
# [2] = target: T2, VENTX (Homo sapiens, UniProt O95231 78-163)
# T2 sequence: T1 sequence with Q44R
# [3] = target: T3, VENTX (Homo sapiens, UniProt O95231 78-163, Y115F)
# T3 sequence: T1 sequence with Y38F, Q44R
# [4] = target: VAX1 (Homo sapiens, UniProt Q5SQQ9 86-172)
# VAX1 (Homo sapiens, UniProt Q5SQQ9 86-172), sequence (Q5SQQ9 86-172): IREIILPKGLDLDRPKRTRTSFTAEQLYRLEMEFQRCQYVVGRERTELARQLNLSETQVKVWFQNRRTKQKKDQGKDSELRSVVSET
# [5] = target: VAX1 (Homo sapiens, UniProt Q5SQQ9 86-172, T142I)
# VAX1 (Homo sapiens, UniProt Q5SQQ9 86-172, T142I), sequence (Q5SQQ9 86-172 T142I): as the sequence (Q5SQQ9 86-172) above, with T57I counted along it
# [6] = target: VAX1 (Homo sapiens, UniProt Q5SQQ9 86-172, K157R)
# VAX1 (Homo sapiens, UniProt Q5SQQ9 86-172, K157R), sequence (Q5SQQ9 86-172 K157R): as the sequence (Q5SQQ9 86-172) above, with K72R counted along it
# [7] = target: HOXB6 (Homo sapiens, UniProt P17509 132-218, K202E)
# HOXB6 (Homo sapiens, UniProt P17509 132-218, K202E), sequence (P17509 132-218 K202E): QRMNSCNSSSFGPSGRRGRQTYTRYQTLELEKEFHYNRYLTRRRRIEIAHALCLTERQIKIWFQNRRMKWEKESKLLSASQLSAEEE
# [8] = target: HOXA2 (Homo sapiens, UniProt O43364 129-215, R185T)
# HOXA2 (Homo sapiens, UniProt O43364 129-215, R185T), sequence (O43364 129-215 R185T): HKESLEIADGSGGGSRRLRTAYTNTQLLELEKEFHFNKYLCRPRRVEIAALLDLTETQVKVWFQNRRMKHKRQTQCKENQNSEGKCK
# [9] = target: ALX1 (Homo sapiens, UniProt Q15699 118-204, L144V)
# ALX1 (Homo sapiens, UniProt Q15699 118-204, L144V), sequence (Q15699 118-204 L144V): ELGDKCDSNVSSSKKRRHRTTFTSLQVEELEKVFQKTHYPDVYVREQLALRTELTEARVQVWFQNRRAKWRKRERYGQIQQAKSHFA
# [10] = target: ALX3 (Homo sapiens, UniProt O95076 139-225, N203Q)
# ALX3 (Homo sapiens, UniProt O95076 139-225, N203Q), sequence (O95076 139-225 N203Q): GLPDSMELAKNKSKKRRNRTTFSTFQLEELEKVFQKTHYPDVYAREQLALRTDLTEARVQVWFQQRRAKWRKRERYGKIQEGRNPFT
# [11] = target: HOXA2 (Homo sapiens, UniProt O43364 129-215, R185K)
# HOXA2 (Homo sapiens, UniProt O43364 129-215, R185K), sequence (O43364 129-215 R185K): as the sequence (O43364 129-215 R185T) above, with T57K counted along it
# [12] = target: ALX1 (Homo sapiens, UniProt Q15699 118-204, L144R)
# ALX1 (Homo sapiens, UniProt Q15699 118-204, L144R), sequence (Q15699 118-204 L144R): as the sequence (Q15699 118-204 L144V) above, with V27R counted along it
# [13] = target: ALX3 (Homo sapiens, UniProt O95076 139-225)
# ALX3 (Homo sapiens, UniProt O95076 139-225), sequence (O95076 139-225): as the sequence (O95076 139-225 N203Q) above, with Q65N counted along it
# [14] = target: ALX3 (Homo sapiens, UniProt O95076 139-225, L168Q)
# ALX3 (Homo sapiens, UniProt O95076 139-225, L168Q), sequence (O95076 139-225 L168Q): as the sequence (O95076 139-225 N203Q) above, with L30Q, Q65N counted along it
# [15] = target: ALX3 (Homo sapiens, UniProt O95076 139-225, L168V)
# ALX3 (Homo sapiens, UniProt O95076 139-225, L168V), sequence (O95076 139-225 L168V): as the sequence (O95076 139-225 N203Q) above, with L30V, Q65N counted along it
# [16] = target: HOXA2 (Homo sapiens, UniProt O43364 129-215, Y150S)
# HOXA2 (Homo sapiens, UniProt O43364 129-215, Y150S), sequence (O43364 129-215 Y150S): as the sequence (O43364 129-215 R185T) above, with Y22S, T57R counted along it
# [17] = target: ALX1 (Homo sapiens, UniProt Q15699 118-204)
# ALX1 (Homo sapiens, UniProt Q15699 118-204), sequence (Q15699 118-204): as the sequence (Q15699 118-204 L144V) above, with V27L counted along it
# [18] = target: ALX3 (Homo sapiens, UniProt O95076 139-225, N203S)
# ALX3 (Homo sapiens, UniProt O95076 139-225, N203S), sequence (O95076 139-225 N203S): as the sequence (O95076 139-225 N203Q) above, with Q65S counted along it
# [19] = target: HOXA2 (Homo sapiens, UniProt O43364 129-215)
# HOXA2 (Homo sapiens, UniProt O43364 129-215), sequence (O43364 129-215): as the sequence (O43364 129-215 R185T) above, with T57R counted along it
# [20] = target: HOXB6 (Homo sapiens, UniProt P17509 132-218)
# HOXB6 (Homo sapiens, UniProt P17509 132-218), sequence (P17509 132-218): as the sequence (P17509 132-218 K202E) above, with E71K counted along it
sequence,measurement,setting,value
CCCACGCA,binding signal,[1],"8.08 upbm affinity estimate (log intensity, higher = more binding, comparable within an allelic series)"
same,binding signal,[2],"7.93 upbm affinity estimate (log intensity, higher = more binding, comparable within an allelic series)"
same,binding signal,[3],"7.96 upbm affinity estimate (log intensity, higher = more binding, comparable within an allelic series)"
same,binding signal,[4],"7.08 upbm affinity estimate (log intensity, higher = more binding, comparable within an allelic series)"
same,binding signal,[5],"7.21 upbm affinity estimate (log intensity, higher = more binding, comparable within an allelic series)"
same,binding signal,[6],"7.04 upbm affinity estimate (log intensity, higher = more binding, comparable within an allelic series)"
GCCCAGGC,binding signal,[1],"7.88 upbm affinity estimate (log intensity, higher = more binding, comparable within an allelic series)"
same,binding signal,[2],"7.61 upbm affinity estimate (log intensity, higher = more binding, comparable within an allelic series)"
same,binding signal,[3],"7.8 upbm affinity estimate (log intensity, higher = more binding, comparable within an allelic series)"
same,binding signal,[7],"8.91 upbm affinity estimate (log intensity, higher = more binding, comparable within an allelic series)"
same,binding signal,[8],"6.96 upbm affinity estimate (log intensity, higher = more binding, comparable within an allelic series)"
same,binding signal,[9],"6.2 upbm affinity estimate (log intensity, higher = more binding, comparable within an allelic series)"
same,binding signal,[10],"7.68 upbm affinity estimate (log intensity, higher = more binding, comparable within an allelic series)"
same,binding signal,[11],"10 upbm affinity estimate (log intensity, higher = more binding, comparable within an allelic series)"
same,binding signal,[12],"6.3 upbm affinity estimate (log intensity, higher = more binding, comparable within an allelic series)"
same,binding signal,[13],"7.31 upbm affinity estimate (log intensity, higher = more binding, comparable within an allelic series)"
same,binding signal,[14],"7.59 upbm affinity estimate (log intensity, higher = more binding, comparable within an allelic series)"
same,binding signal,[15],"7.69 upbm affinity estimate (log intensity, higher = more binding, comparable within an allelic series)"
same,binding signal,[16],"10.3 upbm affinity estimate (log intensity, higher = more binding, comparable within an allelic series)"
same,binding signal,[17],"6.12 upbm affinity estimate (log intensity, higher = more binding, comparable within an allelic series)"
same,binding signal,[18],"7.71 upbm affinity estimate (log intensity, higher = more binding, comparable within an allelic series)"
same,binding signal,[19],"7.01 upbm affinity estimate (log intensity, higher = more binding, comparable within an allelic series)"
same,binding signal,[20],"8.63 upbm affinity estimate (log intensity, higher = more binding, comparable within an allelic series)"
CCCCATTA,binding signal,[1],"11.5 upbm affinity estimate (log intensity, higher = more binding, comparable within an allelic series)"
same,binding signal,[2],"12.3 upbm affinity estimate (log intensity, higher = more binding, comparable within an allelic series)"
same,binding signal,[3],"11.3 upbm affinity estimate (log intensity, higher = more binding, comparable within an allelic series)"
GCGGCCCC,binding signal,[1],"8.15 upbm affinity estimate (log intensity, higher = more binding, comparable within an allelic series)"
same,binding signal,[2],"8.27 upbm affinity estimate (log intensity, higher = more binding, comparable within an allelic series)"
same,binding signal,[3],"8.25 upbm affinity estimate (log intensity, higher = more binding, comparable within an allelic series)"
same,binding signal,[8],"6.96 upbm affinity estimate (log intensity, higher = more binding, comparable within an allelic series)"
same,binding signal,[11],"9.93 upbm affinity estimate (log intensity, higher = more binding, comparable within an allelic series)"
same,binding signal,[16],"10.3 upbm affinity estimate (log intensity, higher = more binding, comparable within an allelic series)"
same,binding signal,[19],"7.15 upbm affinity estimate (log intensity, higher = more binding, comparable within an allelic series)"
CCCGTCCG,binding signal,[1],"7.93 upbm affinity estimate (log intensity, higher = more binding, comparable within an allelic series)"
same,binding signal,[2],"7.94 upbm affinity estimate (log intensity, higher = more binding, comparable within an allelic series)"
same,binding signal,[3],"7.87 upbm affinity estimate (log intensity, higher = more binding, comparable within an allelic series)"
same,binding signal,[10],"7.62 upbm affinity estimate (log intensity, higher = more binding, comparable within an allelic series)"
same,binding signal,[13],"7.58 upbm affinity estimate (log intensity, higher = more binding, comparable within an allelic series)"
same,binding signal,[14],"7.67 upbm affinity estimate (log intensity, higher = more binding, comparable within an allelic series)"
same,binding signal,[15],"7.65 upbm affinity estimate (log intensity, higher = more binding, comparable within an allelic series)"
same,binding signal,[18],"7.6 upbm affinity estimate (log intensity, higher = more binding, comparable within an allelic series)"
AGCGTGCC,binding signal,[1],"8.06 upbm affinity estimate (log intensity, higher = more binding, comparable within an allelic series)"
same,binding signal,[2],"7.96 upbm affinity estimate (log intensity, higher = more binding, comparable within an allelic series)"
same,binding signal,[3],"8.06 upbm affinity estimate (log intensity, higher = more binding, comparable within an allelic series)"
same,binding signal,[10],"7.73 upbm affinity estimate (log intensity, higher = more binding, comparable within an allelic series)"
same,binding signal,[13],"7.88 upbm affinity estimate (log intensity, higher = more binding, comparable within an allelic series)"
same,binding signal,[4],"7.14 upbm affinity estimate (log intensity, higher = more binding, comparable within an allelic series)"
same,binding signal,[14],"7.81 upbm affinity estimate (log intensity, higher = more binding, comparable within an allelic series)"
same,binding signal,[15],"7.81 upbm affinity estimate (log intensity, higher = more binding, comparable within an allelic series)"
same,binding signal,[5],"7.18 upbm affinity estimate (log intensity, higher = more binding, comparable within an allelic series)"
same,binding signal,[18],"7.76 upbm affinity estimate (log intensity, higher = more binding, comparable within an allelic series)"
same,binding signal,[6],"7.13 upbm affinity estimate (log intensity, higher = more binding, comparable within an allelic series)"
CCTGCTGC,binding signal,[1],"8.37 upbm affinity estimate (log intensity, higher = more binding, comparable within an allelic series)"
same,binding signal,[2],"8.45 upbm affinity estimate (log intensity, higher = more binding, comparable within an allelic series)"
same,binding signal,[3],"8.42 upbm affinity estimate (log intensity, higher = more binding, comparable within an allelic series)"
same,binding signal,[7],"9.18 upbm affinity estimate (log intensity, higher = more binding, comparable within an allelic series)"
same,binding signal,[20],"9.23 upbm affinity estimate (log intensity, higher = more binding, comparable within an allelic series)"
CACTAATG,binding signal,[1],"11.7 upbm affinity estimate (log intensity, higher = more binding, comparable within an allelic series)"
same,binding signal,[2],"12.3 upbm affinity estimate (log intensity, higher = more binding, comparable within an allelic series)"
same,binding signal,[3],"11.6 upbm affinity estimate (log intensity, higher = more binding, comparable within an allelic series)"
same,binding signal,[8],"12.1 upbm affinity estimate (log intensity, higher = more binding, comparable within an allelic series)"
same,binding signal,[11],"13.2 upbm affinity estimate (log intensity, higher = more binding, comparable within an allelic series)"
same,binding signal,[16],"10.9 upbm affinity estimate (log intensity, higher = more binding, comparable within an allelic series)"
same,binding signal,[19],"12.1 upbm affinity estimate (log intensity, higher = more binding, comparable within an allelic series)"
AATATTTG,binding signal,[1],"9.84 upbm affinity estimate (log intensity, higher = more binding, comparable within an allelic series)"
same,binding signal,[2],"10 upbm affinity estimate (log intensity, higher = more binding, comparable within an allelic series)"
same,binding signal,[3],"9.7 upbm affinity estimate (log intensity, higher = more binding, comparable within an allelic series)"
GGCGGCCC,binding signal,[1],"8.11 upbm affinity estimate (log intensity, higher = more binding, comparable within an allelic series)"
same,binding signal,[2],"8.22 upbm affinity estimate (log intensity, higher = more binding, comparable within an allelic series)"
same,binding signal,[3],"8.03 upbm affinity estimate (log intensity, higher = more binding, comparable within an allelic series)"
same,binding signal,[8],"7.21 upbm affinity estimate (log intensity, higher = more binding, comparable within an allelic series)"
same,binding signal,[11],"9.97 upbm affinity estimate (log intensity, higher = more binding, comparable within an allelic series)"
same,binding signal,[16],"10.3 upbm affinity estimate (log intensity, higher = more binding, comparable within an allelic series)"
same,binding signal,[19],"7.16 upbm affinity estimate (log intensity, higher = more binding, comparable within an allelic series)"
CGTCCTCC,binding signal,[1],"8.1 upbm affinity estimate (log intensity, higher = more binding, comparable within an allelic series)"
same,binding signal,[2],"8.19 upbm affinity estimate (log intensity, higher = more binding, comparable within an allelic series)"
same,binding signal,[3],"8.16 upbm affinity estimate (log intensity, higher = more binding, comparable within an allelic series)"
same,binding signal,[9],"6.55 upbm affinity estimate (log intensity, higher = more binding, comparable within an allelic series)"
same,binding signal,[12],"6.64 upbm affinity estimate (log intensity, higher = more binding, comparable within an allelic series)"
same,binding signal,[17],"6.6 upbm affinity estimate (log intensity, higher = more binding, comparable within an allelic series)"
ACCCGTGC,binding signal,[1],"8.15 upbm affinity estimate (log intensity, higher = more binding, comparable within an allelic series)"
same,binding signal,[2],"8.32 upbm affinity estimate (log intensity, higher = more binding, comparable within an allelic series)"
same,binding signal,[3],"8.18 upbm affinity estimate (log intensity, higher = more binding, comparable within an allelic series)"
TTACATAA,binding signal,[1],"9.95 upbm affinity estimate (log intensity, higher = more binding, comparable within an allelic series)"
same,binding signal,[2],"10.4 upbm affinity estimate (log intensity, higher = more binding, comparable within an allelic series)"
same,binding signal,[3],"9.97 upbm affinity estimate (log intensity, higher = more binding, comparable within an allelic series)"
